Residual activity data for ten molecules are collected here from ChEMBL document CHEMBL2218924, “A broad activity screen in support of a chemogenomic map for kinase signalling research and drug discovery” (Biochem J, 2013).

Assay [1] addresses T1, CDK9/cyclin T1 (Homo sapiens) (UniProt O60563+P50750). As to conditions: at 1 µM.
Assay [2] has as its target T1, CDK9/cyclin T1 (Homo sapiens). The note with it: at 10 µM.
For assay [3], the target named is T2, Serine/threonine-protein kinase Chk1 (Homo sapiens) (UniProt O14757).
T2 sequence (whole entry): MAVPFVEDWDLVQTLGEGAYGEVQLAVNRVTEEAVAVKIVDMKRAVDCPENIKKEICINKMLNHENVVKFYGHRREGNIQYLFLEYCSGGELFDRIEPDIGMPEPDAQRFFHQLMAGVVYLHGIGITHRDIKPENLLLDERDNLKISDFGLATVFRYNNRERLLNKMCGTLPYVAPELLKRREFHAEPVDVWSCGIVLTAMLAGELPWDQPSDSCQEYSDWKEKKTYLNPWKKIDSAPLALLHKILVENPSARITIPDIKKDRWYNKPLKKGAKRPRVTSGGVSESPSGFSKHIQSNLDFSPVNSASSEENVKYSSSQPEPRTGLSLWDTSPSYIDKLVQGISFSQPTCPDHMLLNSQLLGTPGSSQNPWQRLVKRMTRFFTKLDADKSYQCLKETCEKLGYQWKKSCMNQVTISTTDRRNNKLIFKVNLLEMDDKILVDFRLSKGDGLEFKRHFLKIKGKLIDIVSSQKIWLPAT
The note with it: at 1 µM.

Assay [4] has as its target T2, Serine/threonine-protein kinase Chk1 (Homo sapiens). The note with it: at 10 µM.
In assay [5] the target is Serine/threonine-protein kinase Chk2 (Homo sapiens) (UniProt O96017). The note with it: at 1 µM.
Sequence of Serine/threonine-protein kinase Chk2 (Homo sapiens) (O96017 whole entry): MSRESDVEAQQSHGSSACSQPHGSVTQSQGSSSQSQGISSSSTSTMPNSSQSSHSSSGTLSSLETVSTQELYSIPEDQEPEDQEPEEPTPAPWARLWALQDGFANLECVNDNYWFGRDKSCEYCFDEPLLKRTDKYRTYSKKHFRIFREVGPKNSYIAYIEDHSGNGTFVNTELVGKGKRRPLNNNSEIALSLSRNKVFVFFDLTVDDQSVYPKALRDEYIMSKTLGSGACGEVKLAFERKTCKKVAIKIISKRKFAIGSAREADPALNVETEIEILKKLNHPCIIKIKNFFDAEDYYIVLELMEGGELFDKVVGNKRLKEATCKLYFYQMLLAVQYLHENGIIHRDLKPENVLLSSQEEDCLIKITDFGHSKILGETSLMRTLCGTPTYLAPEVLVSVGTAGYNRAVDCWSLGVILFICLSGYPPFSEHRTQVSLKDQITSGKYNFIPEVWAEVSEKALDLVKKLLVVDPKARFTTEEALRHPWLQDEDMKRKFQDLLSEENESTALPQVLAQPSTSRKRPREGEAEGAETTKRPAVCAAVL
Assay [6] has the same target. The note with it: at 10 µM.
Assay [7] deals with Casein kinase I isoform gamma-1 (Homo sapiens) (UniProt Q9HCP0). As to conditions: at 1 µM.
Sequence of Casein kinase I isoform gamma-1 (Homo sapiens) (Q9HCP0 whole entry, looked up, canonical isoform): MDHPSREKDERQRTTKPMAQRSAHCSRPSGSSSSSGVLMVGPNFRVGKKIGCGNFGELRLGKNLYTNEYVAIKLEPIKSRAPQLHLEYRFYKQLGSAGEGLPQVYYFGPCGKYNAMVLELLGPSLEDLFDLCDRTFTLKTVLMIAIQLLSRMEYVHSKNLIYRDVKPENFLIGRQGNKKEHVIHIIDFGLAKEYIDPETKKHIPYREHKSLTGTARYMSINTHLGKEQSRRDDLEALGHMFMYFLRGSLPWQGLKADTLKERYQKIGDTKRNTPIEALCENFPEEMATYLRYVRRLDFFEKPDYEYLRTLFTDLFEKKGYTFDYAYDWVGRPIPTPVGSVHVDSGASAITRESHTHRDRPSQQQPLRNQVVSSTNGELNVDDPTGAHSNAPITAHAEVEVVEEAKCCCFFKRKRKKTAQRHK
For assay [8] the target is unchanged. As to conditions: at 10 µM.
Assay [9] has as its target Casein kinase I isoform delta (Homo sapiens) (UniProt P48730). The note with it: at 1 µM.
For assay [10] the target is unchanged. As to conditions: at 10 µM.
Assay [11] concerns the target T3, Casein kinase II (Homo sapiens) (UniProt P67870+P68400+P19784). The note with it: at 1 µM.
The target in assay [12] is T3, Casein kinase II (Homo sapiens). As to conditions: at 10 µM.
Assay [13] concerns the target Casein kinase II subunit alpha' (Homo sapiens) (UniProt P19784). As to conditions: at 1 µM.
For assay [14] the target is unchanged. As to conditions: at 10 µM.
Assay [15] concerns the target Dual specificity protein kinase CLK3 (Homo sapiens) (UniProt P49761). As to conditions: at 1 µM.
Assay [16] has the same target. As to conditions: at 10 µM.
For assay [17], the target named is Tyrosine-protein kinase CSK (Homo sapiens) (UniProt P41240). The note with it: at 10 µM.
Sequence of Tyrosine-protein kinase CSK (Homo sapiens) (P41240 2-450 limits assumed): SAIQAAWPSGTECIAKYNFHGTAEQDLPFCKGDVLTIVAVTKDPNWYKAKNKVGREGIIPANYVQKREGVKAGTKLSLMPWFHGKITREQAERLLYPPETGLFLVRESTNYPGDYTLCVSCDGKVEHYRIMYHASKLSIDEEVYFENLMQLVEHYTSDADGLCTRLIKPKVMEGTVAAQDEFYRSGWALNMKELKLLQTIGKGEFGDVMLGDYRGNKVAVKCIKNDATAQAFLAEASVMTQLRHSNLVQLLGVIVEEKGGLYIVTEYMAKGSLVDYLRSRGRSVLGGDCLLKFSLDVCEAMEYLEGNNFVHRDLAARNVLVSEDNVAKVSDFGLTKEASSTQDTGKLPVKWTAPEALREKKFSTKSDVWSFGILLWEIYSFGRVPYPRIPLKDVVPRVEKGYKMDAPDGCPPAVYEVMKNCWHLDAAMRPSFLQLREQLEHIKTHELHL
Assay [18] addresses Dual specificity protein kinase CLK2 (Homo sapiens) (UniProt P49760). The note with it: at 1 µM.
For assay [19] the target is unchanged. The note with it: at 10 µM.
For assay [20], the target named is Tyrosine-protein kinase CSK (Homo sapiens) (UniProt P41240). As to conditions: at 1 µM.

Sequence of Casein kinase I isoform delta (Homo sapiens) (P48730 whole entry, looked up, canonical isoform): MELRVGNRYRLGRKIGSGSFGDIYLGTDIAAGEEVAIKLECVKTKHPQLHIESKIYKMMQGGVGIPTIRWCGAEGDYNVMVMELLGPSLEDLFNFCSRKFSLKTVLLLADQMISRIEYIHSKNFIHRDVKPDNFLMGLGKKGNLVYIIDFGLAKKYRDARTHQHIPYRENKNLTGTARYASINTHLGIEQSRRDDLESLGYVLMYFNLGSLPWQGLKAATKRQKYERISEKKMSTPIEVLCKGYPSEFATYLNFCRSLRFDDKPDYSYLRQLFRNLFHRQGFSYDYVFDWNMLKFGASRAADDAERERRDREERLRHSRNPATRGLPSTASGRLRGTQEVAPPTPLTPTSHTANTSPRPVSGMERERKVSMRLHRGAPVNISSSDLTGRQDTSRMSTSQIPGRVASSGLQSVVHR
Sequence of Casein kinase II subunit alpha' (Homo sapiens) (P19784 whole entry, looked up): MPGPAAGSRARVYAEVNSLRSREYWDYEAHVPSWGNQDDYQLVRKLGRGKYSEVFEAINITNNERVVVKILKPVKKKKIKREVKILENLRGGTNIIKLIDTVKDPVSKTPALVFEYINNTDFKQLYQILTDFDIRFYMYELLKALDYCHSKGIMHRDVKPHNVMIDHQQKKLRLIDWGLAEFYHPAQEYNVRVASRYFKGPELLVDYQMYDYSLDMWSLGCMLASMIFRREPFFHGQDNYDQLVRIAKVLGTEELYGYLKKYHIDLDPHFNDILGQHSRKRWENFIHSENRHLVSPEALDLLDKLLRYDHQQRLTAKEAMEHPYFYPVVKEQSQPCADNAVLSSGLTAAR
T3 sequence (P19784 whole entry, looked up): as above
T3 sequence (P67870 whole entry, looked up): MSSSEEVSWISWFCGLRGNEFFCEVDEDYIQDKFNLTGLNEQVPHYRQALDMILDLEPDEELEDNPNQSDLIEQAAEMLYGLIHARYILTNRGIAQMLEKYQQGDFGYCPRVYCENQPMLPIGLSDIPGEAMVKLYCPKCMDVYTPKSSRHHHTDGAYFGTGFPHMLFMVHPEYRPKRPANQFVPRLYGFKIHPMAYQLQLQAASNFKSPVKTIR
T3 sequence (P68400 whole entry, looked up): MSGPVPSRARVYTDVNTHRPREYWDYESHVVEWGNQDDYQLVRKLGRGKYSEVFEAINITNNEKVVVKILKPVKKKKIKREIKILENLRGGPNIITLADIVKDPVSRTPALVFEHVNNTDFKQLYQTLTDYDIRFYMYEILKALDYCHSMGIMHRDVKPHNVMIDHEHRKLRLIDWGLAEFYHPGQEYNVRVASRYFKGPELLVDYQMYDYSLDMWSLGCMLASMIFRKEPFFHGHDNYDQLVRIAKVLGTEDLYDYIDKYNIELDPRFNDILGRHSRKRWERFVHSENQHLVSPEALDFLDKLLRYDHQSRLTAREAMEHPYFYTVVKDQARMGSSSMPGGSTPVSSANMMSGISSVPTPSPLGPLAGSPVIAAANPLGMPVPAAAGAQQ
Sequence of Dual specificity protein kinase CLK3 (Homo sapiens) (P49761 whole entry, looked up): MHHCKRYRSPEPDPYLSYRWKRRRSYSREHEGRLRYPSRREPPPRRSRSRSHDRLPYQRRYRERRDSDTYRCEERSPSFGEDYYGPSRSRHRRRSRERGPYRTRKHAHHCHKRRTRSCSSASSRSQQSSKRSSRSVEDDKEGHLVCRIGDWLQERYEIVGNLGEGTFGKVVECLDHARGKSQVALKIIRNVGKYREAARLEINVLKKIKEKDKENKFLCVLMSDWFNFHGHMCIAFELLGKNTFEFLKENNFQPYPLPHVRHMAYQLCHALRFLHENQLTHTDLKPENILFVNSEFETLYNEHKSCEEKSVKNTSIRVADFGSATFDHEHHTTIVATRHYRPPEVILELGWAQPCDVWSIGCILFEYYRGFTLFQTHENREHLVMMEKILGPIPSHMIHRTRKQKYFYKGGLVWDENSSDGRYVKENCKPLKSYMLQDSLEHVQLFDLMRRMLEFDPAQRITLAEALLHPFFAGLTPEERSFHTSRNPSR
Sequence of Dual specificity protein kinase CLK2 (Homo sapiens) (P49760 whole entry, looked up): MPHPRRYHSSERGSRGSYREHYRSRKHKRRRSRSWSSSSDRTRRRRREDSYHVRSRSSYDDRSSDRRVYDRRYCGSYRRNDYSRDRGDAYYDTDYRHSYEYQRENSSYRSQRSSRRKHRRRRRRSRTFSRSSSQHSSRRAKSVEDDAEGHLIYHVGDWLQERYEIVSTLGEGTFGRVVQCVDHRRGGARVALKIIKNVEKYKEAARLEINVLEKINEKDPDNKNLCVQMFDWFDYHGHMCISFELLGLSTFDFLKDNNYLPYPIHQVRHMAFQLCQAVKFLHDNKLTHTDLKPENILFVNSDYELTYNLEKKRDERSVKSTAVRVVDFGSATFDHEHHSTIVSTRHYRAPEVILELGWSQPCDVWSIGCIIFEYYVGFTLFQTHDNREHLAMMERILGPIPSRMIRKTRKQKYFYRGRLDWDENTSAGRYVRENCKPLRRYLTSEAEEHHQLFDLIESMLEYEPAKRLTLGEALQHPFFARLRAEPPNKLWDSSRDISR

`COc1cc(OC)c(/C=C2\C(=O)Nc3ccccc32)c(OC)c1`: the residual activity (in general, the signal under treatment as a percentage of the control signal) in [1] was determined as 94%; in assay [2], 48%; in assay [3], 88%; in assay [4] it was 81%; in assay [5], 89%; in assay [6], 78%. Also, the residual activity in assay [7] was 101%; in [8], 70%; in [9], 37%; in [10], 6%; in assay [11], 88%; in assay [12], 91%. Further, the residual activity amounted to 94% in [13]; 90% in assay [14]; 83% in assay [15]; 81% in assay [16]; 99% in assay [17].
Consider `CC(C)[C@H](CO)Nc1nc(Nc2cccc(Cl)c2)c2ncn(C(C)C)c2n1`, for which the residual activity in assay [1] worked out at 23%; in assay [2] it was 5%; in assay [3], 99%; in assay [4], 86%; in [5], 96%; in [6], 38%. Also, the residual activity in assay [7] is 10%; in [8], 1%; in [9] it was 74%; in [10] it was 23%; in assay [11], 99%; in assay [12], 96%. For the same molecule, the residual activity in assay [18] was determined as 8%; in [19] it was 1%; in assay [15], 55%; in assay [16] it was 11%; in [17], 65%.
Take `COc1cc2ncnc(Nc3ccc(OCc4ccccc4)cc3)c2cc1OC`: the residual activity is 100% in assay [1]; 87% in assay [2]; 101% in assay [3]; 87% in [4]; 8% in assay [5]; 3% in assay [6]. Also, the residual activity turned out to be 95% in [7]; 95% in [8]; 77% in assay [9]; 79% in assay [10]; 92% in assay [11]; 116% in assay [12]. Also, the residual activity in assay [13] came to 121%; in assay [14], 99%; in assay [18], 117%; in assay [19] it was 93%; in [15] it was 82%; in [16] it was 87%. Also, the residual activity in [20] worked out at 84%; in [17], 62%.
Regarding `CCn1cnc2c(Nc3cccc(Cl)c3)nc(N[C@@H]3CCCC[C@@H]3N)nc21`, the residual activity in [1] is 8%; in [2], 0%; in [3], 83%; in [4], 28%; in [5], 59%; in [6] it was 12%. Further, the residual activity in [7] was 30%; in assay [8], 6%; in [9], 89%; in assay [10] it was 51%; in [11], 91%; in assay [12] it was 57%. Also, the residual activity amounted to 10% in assay [18]; 4% in [19]; 76% in assay [15]; 30% in assay [16]; 69% in assay [17].
For `O=c1[nH]c2ccccc2n1C1CCN(Cc2ccc(-c3nc4cc5[nH]cnc5cc4nc3-c3ccccc3)cc2)CC1`, the residual activity in assay [1] stood at 104%; in assay [2], 105%; in assay [3], 102%; in assay [4] it was 88%; in assay [5], 95%; in assay [6], 87%. Also, the residual activity in assay [7] was determined as 90%; in [8], 62%; in assay [9], 84%; in assay [10], 53%; in assay [11], 89%; in [12] it was 101%. The residual activity in assay [13] was 113%; in assay [14] it was 95%; in assay [18] it was 98%; in [19], 76%; in assay [16] it was 76%; in assay [20] it was 112%. Also, the residual activity in assay [17] was 89%.
Regarding `C[S+]([O-])c1ccc(-c2nc(-c3ccc(F)cc3)c(-c3ccncc3)[nH]2)cc1` (stereo not drawn), the residual activity in assay [1] was found to be 98%; in assay [2] it was 108%; in assay [3], 104%; in assay [4], 97%; in assay [5], 90%; in assay [6], 90%. Besides, the residual activity in assay [7] was found to be 119%; in assay [8] it was 61%; in assay [11], 100%; in assay [12], 104%; in [13], 122%; in assay [14] it was 105%. The residual activity turned out to be 114% in assay [18]; 94% in assay [19]; 98% in assay [15]; 98% in [16]; 103% in assay [20]; 98% in assay [17].
With `COc1ccc2c(c[n+](C)c3c4cc5c(cc4ccc23)OCO5)c1OC`, the residual activity in assay [3] was found to be 86%; in assay [4], 99%; in assay [5], 73%; in assay [6], 90%; in assay [7], 80%; in assay [8] it was 71%. Moreover, the residual activity in assay [11] was determined as 92%; in [12], 110%; in assay [13], 126%; in [18] it was 120%; in assay [19], 93%; in [15] it was 74%. The residual activity in [16] was 80%; in [17], 95%.
On to `COc1cc2nccc(Oc3ccc(NC(=O)Nc4cc(C)on4)c(Cl)c3)c2cc1OC`, for which the residual activity in [1] turned out to be 76%.
As for `O=C1c2ccccc2-c2nc3nnnn3nc21`, the residual activity amounted to 129% in assay [13]; 77% in [14]; 115% in assay [18]; 107% in assay [19]; 83% in assay [15]; 119% in assay [16]. Also, the values for the residual activity in assay [20] and in assay [17] were 123% and 115%, respectively.
On to `N/C(=N\[N+](=O)[O-])N/N=C\c1ccc(-c2cccc([N+](=O)[O-])c2)o1`, for which the residual activity worked out at 91% in assay [5]; 75% in assay [6]; 88% in assay [7]; 82% in [8]; 80% in assay [9]; 76% in assay [10]. Besides, the residual activity turned out to be 97% in assay [11]; 89% in [12]; 93% in assay [15]; 86% in assay [16]; 122% in assay [20]; 100% in [17].
